Reference: PubChem BioAssay (NCATS)
Values joined by “and” are separate entries in the source; they are usually repeats but may differ in a detail not shown here. Identical values can stand only once. Records with an inconclusive call do not appear. Active and inactive are the calls of the source. Unless noted, calls come from the whole dose curve; as a rule, active = well fitted curve in the direction sought with a large enough effect; inconclusive = small, poorly fitted or top-dose-only effect, or another doubt; inactive = no such curve, though single readings can be large; an effect the other way counts as inactive or inconclusive.

How the values were obtained:
[1] = qHTS assay for small molecule activators of the p53 signaling pathway (AID 651743; active = well fitted activation curve with a large enough effect in the signal ratio, not every such curve was filed as active; the % refers to the signal ratio; note: % of control where 0% means no effect); conditions: HCT-116 p53RE-bla, beta-lactamase FRET ratio, 16 h; stronger effect = higher value
Procedure, shortened: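 A beta-lactamase reporter under p53 response element control, stably carried by HCT-116 cells, reported pathway activation. Test compounds were applied for 16 hours at 37 C, and fluorescence was measured 2 hours after adding the B/G FRET substrate.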

[2] = qHTS assay for environmental chemicals that activate the Aryl hydrocarbon Receptor (AhR) signaling pathway (AID 651777); conditions: 1A2-DRE human hepatoma cells, luciferase, 24 h; stronger effect = higher value; note: % of control where 0% means no effect; nearly all actives have a fitted effect of over 15% in size
Procedure, shortened: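 Following a 24 hr incubation with test chemicals at 37 C and 5% CO2, 1A2-DRE human hepatoma cells received One-Glo reagent; after 30 min at room temperature, luciferase output reflected CYP1A2 induction via AhR.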

[3] = target: Peroxisome proliferator-activated receptor alpha (Homo sapiens) (UniProt Q07869); test: qHTS assay for small molecule agonists of the peroxisome proliferator-activated receptor alpha (PPARalpha) signaling pathway (AID 651778); conditions: PathHunter PPARalpha complementation, chemiluminescence, 6 h; stronger effect = higher value; note: % of control where 0% means no effect
Peroxisome proliferator-activated receptor alpha (Homo sapiens), sequence (Q07869 whole entry, looked up): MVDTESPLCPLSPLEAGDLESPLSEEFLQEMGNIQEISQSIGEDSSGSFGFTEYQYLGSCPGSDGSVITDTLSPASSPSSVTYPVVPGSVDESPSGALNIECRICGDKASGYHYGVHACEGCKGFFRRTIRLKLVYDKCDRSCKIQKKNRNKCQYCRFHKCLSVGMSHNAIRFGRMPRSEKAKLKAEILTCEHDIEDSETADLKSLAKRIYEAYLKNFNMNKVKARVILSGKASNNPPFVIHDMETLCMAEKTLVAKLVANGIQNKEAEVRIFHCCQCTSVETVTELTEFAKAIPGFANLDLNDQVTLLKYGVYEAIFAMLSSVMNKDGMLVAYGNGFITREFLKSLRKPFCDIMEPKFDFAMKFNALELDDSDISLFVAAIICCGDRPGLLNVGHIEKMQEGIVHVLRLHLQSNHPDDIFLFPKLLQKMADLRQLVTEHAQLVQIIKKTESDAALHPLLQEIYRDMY
Procedure, shortened: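 Chemiluminescence from complemented enzyme reported PPARalpha activation in cells after 6 hr of compound treatment at 37 C. The detection reagent was incubated for 60 min at room temperature, and compounds were scored as agonists.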

[4] = qHTS assay for small molecule activators of the nuclear factor-kappa B (NF-kB) signaling pathway (AID 651749; active = well fitted activation curve with a large enough effect in the signal ratio; the % refers to the signal ratio; note: potency is the fitted concentration of half-maximal effect; for activation: % of control where 0% means no effect); conditions: NF-kB-bla ME-180 cells, beta-lactamase FRET ratio, 16 h; activation: stronger effect = higher value
Procedure, shortened: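 FRET-based beta-lactamase detection in ME-180 cells reports NF-kB response-element-driven transcription following overnight (16 hr) compound treatment.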

[5] = target: Glucagon-like peptide 1 receptor (Homo sapiens) (UniProt P43220); test: qHTS of GLP-1 Receptor Agonists: LOPAC Validation (AID 624148);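 note: luminescence from a luciferase reporter switched on by cAMP; 0% is about no effect; higher luminescence signal means agonism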
Glucagon-like peptide 1 receptor (Homo sapiens), sequence (P43220 whole entry, looked up): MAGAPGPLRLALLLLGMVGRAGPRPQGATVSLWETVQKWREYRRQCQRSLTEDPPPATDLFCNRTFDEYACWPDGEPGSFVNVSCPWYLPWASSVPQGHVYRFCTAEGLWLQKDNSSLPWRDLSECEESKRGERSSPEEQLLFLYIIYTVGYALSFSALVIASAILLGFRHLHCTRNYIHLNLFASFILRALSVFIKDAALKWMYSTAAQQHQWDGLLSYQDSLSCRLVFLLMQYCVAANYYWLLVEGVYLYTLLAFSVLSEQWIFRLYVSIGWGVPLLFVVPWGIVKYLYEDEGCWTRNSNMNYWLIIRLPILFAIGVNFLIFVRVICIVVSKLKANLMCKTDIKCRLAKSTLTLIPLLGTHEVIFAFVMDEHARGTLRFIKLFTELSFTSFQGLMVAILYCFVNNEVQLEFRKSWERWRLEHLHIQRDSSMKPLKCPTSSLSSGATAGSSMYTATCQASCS
Procedure, shortened: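 Agonism scored as increased luciferase luminescence driven by cAMP in HEK293 clones carrying GLP-1R. Cells settled 12 hours, received compound for 4-6 hr at 37 deg C, 5% CO2, and were read after 12 min detection reagent at RT.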

[6] = qHTS of Nrf2 Activators: LOPAC Validation (AID 624149); note: 0% is about no effect
Procedure, shortened: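 AREc32_Fluc cells, 1000/well, OPTI-MEM + 5% FBS, o/n 37 deg C 5% CO2; compound pin-transfer, 24 hr 37 deg C; Steady-Glo 30 min RT, luminescence read.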

[7] = qHTS assay for small molecule agonists of the antioxidant response element (ARE) signaling pathway (AID 651741; active = well fitted activation curve with a large enough effect in the signal ratio; the % refers to the signal ratio; note: potency is the fitted concentration of half-maximal effect; for activation: % of control where 0% means no effect)
Procedure, shortened: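 Agonist activity is measured as ARE-driven beta-lactamase expression in a stable HepG2 reporter line, using 16 h compound treatment at 37 C and a FRET substrate fluorescence readout after 2 h.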

[8] = qHTS assay for small molecule disruptors of the mitochondrial membrane potential - 5 hr assay (AID 651755; calls by dose curve; note: nearly all actives have a fitted effect of over 40% in size; note: potency is the fitted concentration of half-maximal effect)
Procedure, shortened: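 Membrane-potential dye readout: red aggregate (540 ex/590 em) versus green monomer (490 ex/535 em) fluorescence after 30 min dye loading, following 5 hr compound exposure at 37C of overnight-plated HepG2 cells.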

[9] = qHTS assay to identify small molecules that stimulate interleukin-8 (IL-8) secretion (AID 651758; active = well fitted activation curve with a large enough effect in the signal ratio; the % refers to the signal ratio; note: 0% is about no effect)
Procedure, shortened: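 Secreted IL-8 measured homogeneously by TR-FRET (two labelled anti-IL-8 antibodies, 1-3 h at room temperature) after a 16 h, 37 C compound treatment of THP-1 cells at 2000 cells/well.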

[10] = target: Tumor necrosis factor (Homo sapiens) (UniProt P01375); test: qHTS assay to identify small molecules that stimulate Tumor Necrosis Factor-alpha (TNF-alpha) secretion (AID 651757; active = well fitted curve in the direction sought with a large enough effect in the signal ratio; the % refers to the signal ratio; note: 0% is about no effect)
Tumor necrosis factor (Homo sapiens), sequence (P01375 whole entry, looked up): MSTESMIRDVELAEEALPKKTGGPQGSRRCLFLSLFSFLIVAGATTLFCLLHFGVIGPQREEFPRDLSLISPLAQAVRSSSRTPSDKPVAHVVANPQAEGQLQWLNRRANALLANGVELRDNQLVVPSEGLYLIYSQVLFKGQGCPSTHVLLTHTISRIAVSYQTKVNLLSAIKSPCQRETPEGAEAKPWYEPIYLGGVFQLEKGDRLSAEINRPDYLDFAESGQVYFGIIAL
Procedure, shortened: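 THP-1 cells, 3000/well; compound 17 hrs, 37 C; add cryptate/XL665 anti-TNF-alpha antibody pair; 3 hr RT; TR-FRET (HTRF) read of secreted TNF-alpha. Quantitative HTS format.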

[11] = qHTS assay for small molecule disruptors of the mitochondrial membrane potential - 1 hr assay (AID 651754; calls by dose curve; note: nearly all actives have a fitted effect of over 35% in size; note: potency is the fitted concentration of half-maximal effect)
Procedure, shortened: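 Read-out: dye fluorescence at 490 nm ex/535 nm em (monomers) and 540 nm ex/590 nm em (aggregates) in HepG2 cells. Compound exposure 1 hr at 37C, followed by 30 min dye loading.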

[12] = Cytotoxicity counterscreen for NFkB agonists and antagonists (AID 624476); note: % is set by controls: 0 for no effect and ±100 for the full control effect
[13] = qHTS Assay for Identification of Small Molecule Agonists for NFkB Signaling Pathway. (AID 624478);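 note: compounds tested together with TNF alpha at its EC50 of 10 pM; 0% is about no effect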
Procedure, shortened: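 Read-out: 460/530 nm emission at 405 nm excitation after 2 h LiveBLAzer loading; ME-180 NFkB-bla reporter cells exposed 5 h at 37 C to compounds with 10 pM TNF alpha final.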

[14] = qHTS Assay for Identification of Small Molecule Antagonists for NFkB Signaling Pathway. (AID 624479; calls by dose curve;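 note: pathway stimulated with TNF alpha; % is set by controls: 0 for no effect and ±100 for the full control effect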)
[15] = Cell Proliferation Assay against the TMD8 Cell Line (AID 651645); conditions: TMD8 DLBCL cell line proliferation/viability; at 46.1 µM (top of the series) unless noted;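 note: cells exposed to compound for 48 h before reading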
Procedure, shortened: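 Seed log-phase TMD8 cells in RPMI containing 5% FBS, add compounds at once, incubate 48 hours at 37C. Equilibrate to room temperature, add CellTiter-Glo, read luminescence after 15 minutes and express relative to DMSO and bortezomib controls.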

[16] = Cell Proliferation Assay against the HBL1 Cell Line (AID 651646); conditions: HBL1 DLBCL cells; at 46.1 µM (top of the series) unless noted;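 note: cells exposed to compound for 48 h before reading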
Procedure, shortened: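 CellTiter-Glo luminescence after 48 h compound exposure at 37C gives percent activity, with DMSO as 100% and 9.2 uM bortezomib final as 0%. Cells: 500 log-phase HBL1 per well, RPMI plus 5% FBS.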

[17] = Cell Proliferation Assay against the TMD8 Cell Line (Caspase readout at 16 hrs) (AID 651712);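 note: 0% = DMSO and 100% = 9.2 µM bortezomib caspase activation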
Procedure, shortened: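 Caspase-Glo luminescence measured apoptosis after a 16 h, 37 C compound exposure of TMD8 cells (500 cells/well, 5% FBS RPMI). DMSO set 0% and bortezomib at 9.2 uM final set 100% activity.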

[18] = Cell Proliferation Assay against the TMD8 Cell Line (Caspase readout at 8 hrs) (AID 651713);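 note: 0% = DMSO and 100% = 9.2 µM bortezomib caspase signal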
Procedure, shortened: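 Apoptosis readout: caspase 3/7 luminescence (Caspase-Glo), 15 min RT. Cells: TMD8, 500/well, RPMI + 5% FBS, no phenol red. Exposure 8 h, 37C. % activity vs DMSO = 0, bortezomib 9.2 uM final = 100.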

Cc1cc(CC(=O)O)n(C)c1C(=O)c1ccc(Cl)cc1
activation [1]: -3.75% (inactive)
activation [2]: 0.224% (inactive)
max response [3]: -2.08% (inactive)

CCCCC(CC)COC(=O)c1ccccc1O (stereo unspecified)
activation [1]: 0.46% (inactive)
activation [4]: -1.39% (inactive)
activation [2]: -0.423% (inactive)
max response [3]: 0.691% (inactive)

COc1ccc(Cl)cc1C(=O)NCCc1ccc(S(=O)(=O)NC(=O)NC2CCCCC2)cc1
outcome [5]: inactive
outcome [6]: inactive
activation [1]: -6.63% (inactive)
activation [4]: -2.47% (inactive)
activation [2]: 1.06% (inactive)
max response [3]: 0.201% (inactive)

CN(C)CCCN1c2ccccc2CCc2ccccc21
activation [1]: -6.39% (inactive)
activation [2]: -0.861% (inactive)

CN(C)CCOC(C)(c1ccccc1)c1ccccn1 (stereo unspecified)
outcome [5]: inactive
outcome [6]: inactive
Potency [7]: inactive
activation [1]: 2.16% (inactive)
activation [2]: -1.5% (inactive)
max response [3]: -0.887% (inactive)

NC(=O)N/N=C/c1ccc([N+](=O)[O-])o1
Potency [7]: 17.2 µM (active) and 21.1 µM (active)
activation [1]: -0.844% (inactive) and -0.297% (inactive)
activation [4]: -2.02% (inactive) and 0.212% (inactive)
Potency [8]: inactive
outcome [9]: inactive
activation [2]: 5.25% (inactive) and 3.59% (inactive)
max response [3]: 0.128% (inactive) and 1.29% (inactive)

CN(C)CCCN1c2ccccc2Sc2ccc(Cl)cc21
outcome [5]: inactive
outcome [6]: inactive
activation [1]: 10.1% (inactive)
activation [2]: 3.61% (inactive)
max response [3]: -0.127% (inactive)

O=C1O[C@H]([C@@H](O)CO)C(O)=C1O
Potency [7]: 61.1 µM (active)
activation [1]: -0.0449% (inactive) and -0.779% (inactive)
outcome [10]: inactive
activation [2]: 0.758% (inactive) and 0.0107% (inactive)
max response [3]: -1.42% (inactive) and -0.305% (inactive)

Cc1c(O)cccc1C(=O)N[C@@H](CSc1ccccc1)[C@H](O)CN1C[C@H]2CCCC[C@H]2C[C@H]1C(=O)NC(C)(C)C
Potency [7]: 26.6 µM (active)
activation [1]: 10.5% (inactive)
activation [4]: 4.91% (inactive)
Potency [11]: 42.2 µM (active)
Potency [8]: 66.8 µM (active)
outcome [10]: inactive
activation [2]: -9.16% (inactive)
max response [3]: -6.84% (inactive)

NC(=O)c1ncn([C@@H]2O[C@H](CO)[C@@H](O)[C@H]2O)c1N
outcome [12]: inactive
outcome [13]: inactive
outcome [14]: inactive
viability (% of control) [15]: 128%
viability, percent of control [16]: 159%
Potency [17]: inactive
Potency [18]: inactive

CNCC(O)c1ccc(O)c(O)c1 (stereo unspecified)
outcome [6]: inactive

CC(CN1c2ccccc2Sc2ccccc21)N(C)C (stereo unspecified)
outcome [5]: inactive
outcome [6]: inactive
activation [1]: -4.88% (inactive)
Potency [4]: 25.1 µM (active)
activation [2]: -0.788% (inactive)
max response [3]: -2.77% (inactive)

Cc1cccc(Nc2cc(Cl)nc(SCC(=O)O)n2)c1C
Potency [7]: inactive
activation [1]: 4.88% (inactive)
activation [4]: 3.82% (inactive)
activation [2]: -1.86% (inactive)
max response [3]: -1.35% (inactive)

[Cl][In]([Cl])[Cl]
activation [1]: -6.82% (inactive)
Potency [11]: inactive
Potency [8]: inactive
outcome [10]: inactive
activation [2]: 0.307% (inactive)
max response [3]: -1.33% (inactive)

NCCNCCNCCN
Potency [7]: inactive
activation [1]: -2.15% (inactive)
outcome [10]: inactive
outcome [9]: inactive
max response [3]: -1.93% (inactive)

Oc1cccc(O)c1
activation [1]: 5.92% (inactive)
activation [4]: -1.45% (inactive)
Potency [11]: inactive
Potency [8]: inactive
outcome [10]: inactive
activation [2]: 2.18% (inactive)
max response [3]: -10.6% (inactive)

O=C1NS(=O)(=O)c2ccccc21
max response [3]: 0.552% (inactive)

O=S(=O)(O)NC1CCCCC1
activation [4]: -0.941% (inactive)
activation [2]: 1.78% (inactive)
max response [3]: -1.02% (inactive)

CC(O)CN(CCN(CC(C)O)CC(C)O)CC(C)O (stereo unspecified)
activation [1]: -6.2% (inactive)
activation [4]: -0.0736% (inactive)
activation [2]: 0.546% (inactive)
max response [3]: -1.89% (inactive)

COc1ccccc1O
Potency [7]: inactive
activation [1]: -3.15% (inactive) and 0.213% (inactive) and 1.06% (inactive)
activation [4]: -1.13% (inactive) and -0.291% (inactive) and -0.304% (inactive)
outcome [10]: inactive
activation [2]: 0.592% (inactive) and -0.634% (inactive) and 2.1% (inactive)
max response [3]: -1.16% (inactive) and 0.39% (inactive) and -4.81% (inactive)

CC12CCC(CC1)C(C)(C)O2
Potency [7]: inactive
activation [1]: -1.89% (inactive)
outcome [10]: inactive
activation [2]: -0.144% (inactive)
max response [3]: -0.195% (inactive)

CCOC(=O)c1ccc(O)cc1
activation [1]: -7.13% (inactive)
activation [2]: 6.21% (inactive)
max response [3]: -1.04% (inactive)

NC(=O)c1ncn([C@@H]2O[C@H](CO)[C@@H](O)[C@H]2O)n1
outcome [5]: inactive
outcome [6]: inactive
Potency [7]: inactive
outcome [10]: inactive
activation [2]: 0.173% (inactive)
max response [3]: -11% (inactive)
